Bioassay records: PubChem, Center for Chemical Genomics, University of Michigan
This is one part of a sample in which hits are shown more often than they occur.
Dicer processing: inhibitors of human Dicer processing of pre-microRNA | 47,000 compounds, 6% hits | cat-ELCCA pre-miR-21 Dicer processing, chemiluminescence; stronger effect = higher value | z-score at 25 µM | AID 1347074 | Q9UPY3; in the data active = z-score above about 3, passing the limit was not always enough;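 note: higher signal means more uncleaved substrate so more Dicer inhibition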
Hits are given with their value; – = inactive.

SMILES	Dicer processing
N#CCCn1nc(-c2ccccc2)cc1N	–
CC(C)(C)OC(=O)C(C)(C)S(=O)(=O)c1ccc(C(F)(F)F)cn1	–
O=C(/C=C/c1ccccc1)OCC1CCCN2CCCCC12 (stereo not given)	–
COc1ccc(/C=N/NC(=O)CC#N)cc1OC	–
O=C1NC(c2cccc(Br)c2)Nc2ccccc21 (stereo not given)	–
CC1CCC2C(=O)N(c3ccc(N4C(=O)C5CCC(C)CC5C4=O)cc3)C(=O)C2C1 (stereo not given)	–
CCSc1nc(O)c(C(c2ccccc2)c2ccccc2)c(=O)[nH]1	–
Cn1ncc(C(=O)O/N=C/c2ccc(OC(F)(F)F)cc2)c1-n1cccc1	–
COc1ccccc1C1C(C(=O)OCC2CCCO2)=C(C)NC2=C1C(=O)CCC2 (stereo not given)	–
O=C1CC(C(=O)Nc2ccc3c(c2)OCCO3)n2c(nc3ccccc32)N1 (stereo not given)	–
N#Cc1cc(NC(=O)c2ccc(Cl)cc2)c(=O)n2c1sc1ccccc12	–
COCCNC(=O)c1cnn2c1NC(c1ccc(Br)cc1)CC2C(F)(F)F (stereo not given)	4.28
CCN(CC)c1ccc(Nc2nc(-c3sc(N)nc3C)cs2)cc1	–
CCOC(=O)C1=C(c2ccccc2)Nc2ncnn2C1c1ccc(F)cc1 (stereo not given)	–
COc1ccc(/C=C/c2nn3c(-c4ccccc4Cl)nnc3s2)cc1	–
COc1cc(CNCc2cc(Br)ccc2OC)cc(OC)c1	–
CC(=O)OC[C@H]1O[C@@H](Nc2ccc(C)cc2)[C@H](OC(C)=O)[C@@H](OC(C)=O)[C@@H]1OC(C)=O	–
Cc1ccc(N2C(=O)c3oc4ccccc4c(=O)c3C2c2ccc(Br)cc2)nc1 (stereo not given)	–
CCOc1cc(C2/C(=C(/O)c3ccc(C)cc3)C(=O)C(=O)N2CC(C)C)ccc1O (stereo not given)	–
CC(C)(C)C(=O)NC(=O)Nc1cc(C(F)(F)F)ccc1Cl	4.1
Cc1ccc2oc(-c3ccc(N)cc3O)nc2c1	–
COc1ccc(Br)cc1CNc1cc(C)cc(C)c1	3.61
O=C(Nc1cccc(F)c1)N1CCN(c2ncccn2)CC1	–
O=S(=O)(c1ccc(NC(=S)NC2CCCC2)cc1)N1CCCCC1	–
Cc1ccc(N2C(=O)C3ON(c4ccccc4)C(c4ccncc4)C3C2=O)cc1Cl (stereo not given)	–
SMILES	Dicer processing
CCC(C)Cn1c(C)c2c(=O)n(-c3nc4ccccc4s3)[nH]c2cc1=O (stereo not given)	–
CCOC(=O)CN1C(=O)C(O)(CC(=O)c2cccs2)c2ccccc21 (stereo not given)	–
CN(C)c1nc(-c2ccccc2)nc(-c2ccccc2)c1C#N	–
O=C(Nc1ccccc1F)NC1CCCc2ccccc21 (stereo not given)	4.6
CC1Cc2cc(/C(O)=C3/C(=O)C(=O)N(CCN(C)C)C34C(=O)N(C)c3ccccc34)ccc2O1 (stereo not given)	4.4
COC(=O)c1sc(-c2ccc(Cl)cc2)cc1NC(=O)C(F)(F)F	–
COc1ccc(-c2nc(Nc3nc4ccccc4o3)ncc2C#N)cc1	–
O=C(O)CCCN1C(=O)c2cccc3cccc(c23)C1=O	–
O=C(CC1(O)C(=O)Nc2ccc(Br)cc21)c1cccs1 (stereo not given)	–
COC(=O)c1ccc(C2C(C(=O)OCc3ccc(OC)cc3)=C(C)NC3=C2C(=O)CC(C)(C)C3)cc1 (stereo not given)	–
Cc1ccc(/C=N/NC(=O)Cn2nc3n(c2=O)-c2ccccc2SC3)o1	–
O=C(Nc1ccc(Cl)cc1)c1c(O)c2ccccc2[nH]c1=O	–
CCC(C)OC(=O)Cn1nnc2sc3c(c2c1=O)CCC(C)C3 (stereo not given)	–
COc1ccc(C(=O)CN2C3=NCCN3c3ccccc32)cc1	–
COC(=O)c1c(NC(=O)c2nc3ncccn3n2)sc2c1CCCCC2	–
CCOC(=O)c1cnc(NNC(=O)c2ccc(C(C)(C)C)cc2)nc1C(F)(F)F	–
CCn1c2ccccc2c2cc(NC(=O)C(=O)NCC3CCCO3)ccc21 (stereo not given)	–
CN(C)c1ncnc2c1C(c1ccc(Br)cc1)c1c(ncnc1N(C)C)O2	4.98
CN1CCc2c(sc3c2C(=O)NC(c2ccc(OCc4ccccc4)cc2)N3)C1 (stereo not given)	–
S=C(N/N=C/C=C/c1ccccc1)NC1CC2CC1C1C=CCC21 (stereo not given)	–
O=C(O)CN1C(=O)c2cccc3cccc(c23)C1=O	3.69
CCCCCSc1nnc2[nH]c(=O)cc(N)n12	4.47
O=C(NC1CCCCC1)c1cnn2c1NC(c1ccc(Br)cc1)CC2C(F)(F)F (stereo not given)	5.56
CC(C)(C)S(=O)(=O)/C(C#N)=C/N/N=C/c1ccccc1Cl	–
Cc1ccccc1C(=O)c1ccccc1C(=O)O	–
SMILES	Dicer processing
Cc1c(C(=O)OCc2ccccc2)c2cc(NS(=O)(=O)N(C)C)ccc2n1S(=O)(=O)N(C)C	–
CCCCCSc1nnc2c(n1)OC(C)=Nc1ccccc1-2	–
COc1cc(C2SCCS2)cc(Br)c1OS(=O)(=O)c1cc(Cl)cc(Cl)c1	–
C=CCn1c(SCC(=O)OCC)nc2c(c1=O)C1(CCCC1)Cc1ccccc1-2	–
O=[N+]([O-])c1ccc(OC2CCC3CCC2C3)cc1 (stereo not given)	–
CN1C(=O)C2(/C(=C(/O)c3ccc(F)cc3)C(=O)C(=O)N2CCN2CCOCC2)c2ccccc21 (stereo not given)	–
Cc1onc(-c2ccccc2)c1C(=O)Nc1ccccc1Oc1ccc(Cl)cc1Cl	–
CCOc1cc(-c2cc(OCC)c3c(C)oc(C)c3c(=O)c2)ccc1O	3.5
O=C1c2ccc([N+](=O)[O-])cc2C(=O)N1CNc1ccc(Cl)cc1	–
CC(C)n1c(NCc2ccccc2O)nc2ccccc21	–
O=c1/c(=C\c2ccccc2)sc2nc(-c3ccccc3)nn12	–
Oc1ccccc1Nc1nc(-c2cccnc2)nc2ccccc12	11
Cn1c(SCc2ccc(Cl)cc2)nnc1-c1ccc(OCC(F)(F)F)nc1	–
COC(=O)/C=C1\Nc2ccccc2NC1=O	–
CCOC(=O)c1c(C)oc2cc(Br)c(OCC(=O)OC(C)(C)C)cc12	–
O=C(Nc1ccc(N2CCC(n3cccc3)CC2)cc1)c1ccccc1Cl	–
CSC1=N/C(=C\c2ccc(Cl)cc2)C(=O)N1Cc1ccc(Cl)cc1	–
CCOC(=O)N1CCN(C(=O)CSc2ncccn2)CC1	–
Cc1ccccc1CSc1nc2c(c(=O)n(C)c(=O)n2C)n1C	5.2
CC1C/C(=N\Nc2ccc(I)cc2)c2cc(Cl)ccc2S1(=O)=O (stereo not given)	4
O=C(NNC(=NS(=O)(=O)c1ccccc1)NNC(=O)c1cccc(Cl)c1)c1cccc(Cl)c1	3.11
OC(CNC1CCN(Cc2ccccc2)CC1)COc1ccc2c(c1)OCO2 (stereo not given)	–
COc1ccc(COC(=O)C2=C(C)NC3=C(C(=O)CCC3)C2c2ccc3c(c2)OCO3)cc1 (stereo not given)	–
Cc1c(Cc2c(F)cccc2Cl)c(=O)oc2cc(O)ccc12	–
CN(CCc1ccccn1)Cc1ccc(Cl)cc1	3.67
SMILES	Dicer processing
CCCCOC(=O)C(C)Oc1ccc2c(=O)c(Oc3ccccc3Br)coc2c1 (stereo not given)	–
COc1cc(C(F)(F)F)nc2ccc(C)c(NC(=O)Nc3ccc(Cl)cc3)c12	–
COc1ccccc1NC(=O)Nc1sccc1-c1nc2ccccc2s1	–
O=C1OC2(O)C3C4C=CC(C4)C3C(=O)N2c2ccccc21 (stereo not given)	4.94
COc1ccc(C2CC(=O)C3=C(C2)Nc2ccccc2NC3c2ccccc2OC(C)C)cc1 (stereo not given)	–
O=S(=O)(c1ccc(F)cc1)N1CCN(Cc2ccc3c(c2)OCO3)CC1	3.16
CCOC(=O)c1c(SC)nc2c(Cl)cccc2c1N1CCCCC1	–
Cc1nn2c3c(cnc2c1-c1ccc(F)cc1)C(=O)CC(c1ccco1)C3 (stereo not given)	–
O=C1C2CC=CCC2C(=O)N1c1cccc(N2C(=O)C3CC=CCC3C2=O)n1 (stereo not given)	–
CCOC(=O)CSc1nc(C)c2cc(OC)ccc2n1	3.57
CCOC(=O)Cn1c(=O)n(-c2ccc(Cl)cc2)c(=O)c2cc(-c3ccccc3)sc21	–
CCOC(=O)CCSC1=NC(c2cccs2)C(C(=O)OCC)=C(C)N1 (stereo not given)	–
Cc1ccc(-c2cc(O)cc3sc(=O)oc23)cc1C	6.6
CC(=O)N1N=C(c2ccc(Br)cc2)OC1c1ccc(F)cc1 (stereo not given)	3.2
CC1CCCC(C)N1C(=O)Cn1cc(C(=O)C2CC2)c2ccccc21 (stereo not given)	–
CCOC(=O)C1=C(C)Nc2nnnn2C1c1ccc(OCc2ccccc2)c(OC)c1 (stereo not given)	–
CC(C)CC(NC(=O)Cc1ccsc1)C(=O)NNS(=O)(=O)c1ccc(Cl)cc1 (stereo not given)	12
COc1ccc(-c2nc(-c3ccccc3)no2)cc1OC	–
FC(F)(F)c1cc(-c2nc(CSc3ncccn3)no2)cc(C(F)(F)F)c1	–
